# Screens: PubChem, National Center for Advancing Translational Sciences (NCATS)
# KB-V1 cytotox – KB-V1 MDR subline cytotoxicity | KB-V1 MDR cells viability, CellTiter-Glo, 72 h | Potency, µM (top dose mostly 46.1 µM), hits mostly cytotoxic | 400,000 compounds, 3.4% hits | AID 1347076; further: nearly all actives have a fitted effect of over 60% in size
#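 KB-V1, DMEM (no phenol red) + 10% FBS; cpd pin-transferred, titration series; 72 h, 37 degrees C; CellTiter-Glo, luminescence. Data normalized, curve-fit.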
# SW480 rereplic – DNA re-replication induction in SW480 cells | 340,000 compounds, 1.8% hits | SW480 DNA re-replication, Hoechst DNA content imaging, 48 h | AID 624297 | Potency, µM (titrated, usually from 46.1 µM), hits mostly activators; further: nearly all actives have a fitted effect of over 55% in size
#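 Image-based read-out: total Hoechst fluorescence of nuclei (405 nm excitation, 500-530 nm emission), with hits raising the fraction of high-intensity nuclei. SW480 colon cells incubated 48 hr with compounds at 37 C.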
# MCF10A rereplic – DNA re-replication induction in MCF 10a cells | MCF 10A DNA re-replication, Hoechst nuclear intensity, 48 h | Potency, µM (highest dose often 46.1 µM), actives largely listed as activators | 350,000 compounds, 2.9% hits; further: nearly all actives have a fitted effect of over 50% in size
# HT1080 IDH1KD tx – toxicity to HT-1080 IDH1 knockdown cells (counter line) | HT-1080 IDH1 knockdown viability, ATP luminescence, 48 h | Potency, µM (doses to about 46.1 µM), hits mostly cytotoxic | 360,000 compounds, 2% hits | AID 686971
#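 In this qHTS, HT-1080 cells depleted of IDH1 are exposed for 48 h at 37 °C to compound titrations. Toxicity is scored from CellTiter-Glo luminescence, with DMSO as full viability and medium alone as none.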
# KB-3-1 cytotox – kills parental KB-3-1 adenocarcinoma cells; KB-3-1 viability, CellTiter-Glo ATP luminescence, 72 h; 400,000 compounds, 1.4% hits; Potency, µM (doses to about 46.1 µM), usual class: cytotoxic; further: nearly all actives have a fitted effect of over 60% in size
#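 Viability of parental KB-3-1 cells, measured by CellTiter-Glo luminescence, followed a 72 h incubation at 37 °C with pinned compounds in phenol-red-free DMEM containing 10% FBS.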
# HT1080NT lethal – kills 2HG-producing HT-1080-NT fibrosarcoma cells; HT-1080-NT fibrosarcoma viability, CellTiter-Glo ATP luminescence, 48 h; Potency, µM (series often up to 46.1 µM), hits mostly cytotoxic; 360,000 compounds, 1.6% hits;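 further: NT is the 2HG producing partner of a matched IDH1 knockdown line; nearly all actives have a fitted effect of over 55% in size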
#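 Toxicity toward the 2HG-producing NT line was scored as %Activity, normalised to DMSO and no-cell wells, from CellTiter-Glo luminescence after 48 hours' treatment.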
# Numbers stand for hits; i = inactive; ? = inconclusive; nt = not tested or not shown; [ ] = remark or other dose. Rows were chosen to be rich in hits. Some 7.9% of all compounds tested hit in one or more screens of this group. The call rests on the fitted dose curve; in most records, active means well fitted curve in the direction sought with a large enough effect; inconclusive means small, poorly fitted or top-dose-only effect, or another doubt; inactive means no such curve, though single readings can be large; an effect the other way counts as inactive or inconclusive.
SMILES,KB-V1 cytotox,SW480 rereplic,MCF10A rereplic,HT1080 IDH1KD tx,KB-3-1 cytotox,HT1080NT lethal
O=C(Nc1ccc2c(c1)OCCO2)C(c1ccnc2ccccc12)N1CCN(C/C=C/c2ccccc2)CC1 (stereo unspecified),?,nt,nt,15µM,?,?
Cc1nc(N2CCN(C(=O)c3ccco3)CC2)c(C#N)c2c1CCCC2,i,i,i,i,i,i
Cc1cccc(-n2cnc3cc(C(=O)NCCN4CCOCC4)ccc32)c1,?,nt,nt,i,i,i
Cc1ccccc1N=Nc1ccc(O)c2ncccc12,i,?,?,7.31µM,?,?
O=C(c1ccccc1)N1CCN(CC2CC=CCC2)CC1 (stereo unspecified),i,i,i[0.0737 µM],i,i,i
O=C(COc1ccc(Cl)cc1Cl)N/N=C/C1CC=CCC1 (stereo unspecified),i,i,i,i,i,i
C[C@H](NC(=O)c1nc[nH]c1C(=O)N1CCN(c2ccccc2)CC1)c1ccccc1,i,i,i,i,i,i
O=C(COCc1cc(-c2ccc3c(c2)OCO3)on1)N1CCN(c2cccc(C(F)(F)F)c2)CC1,i,?,?,?,?,?
CCN1C(=O)C(=O)N(Cc2ccc(OC)c(F)c2)C1=O,i,i,i,i,?,i
COc1ccc(C2CC(c3ccccc3OC(C)=O)=NN2C(=O)/C=C/c2ccccc2)cc1 (stereo unspecified),i,i,i,i,i,i
COCCOC(=O)c1c(C)oc2ccc(NS(=O)(=O)c3ccc(C(=O)O)cc3)cc12,i,i,i,i,i,i
CC(=Nc1ccccc1)C1=C(O)CSC1=O,i,i,i,i,i,i
CCCCN=C1SC(C(=O)Nc2sc3c(c2C(=O)OC)CCC3)C(N)=C1C(=O)N1CCOCC1 (stereo unspecified),i,i,21µM,i,i,i
Nc1c(C(=O)NCc2ccccc2)c2nc3ccccc3nc2n1CCCN1CCOCC1,i,18.4µM,18.4µM,?,i,?
CC(=O)c1cc(Cl)ccc1OCc1cccc(S(=O)(=O)N2CCOCC2)c1,18.4µM,i,i,i,i,i
CNc1cc(C)c(C#N)c2nc3ccccc3n12,i,?,i,i,i,i
COc1cc(-c2cc(NC=O)c3ncc(-c4ccc(C(C)=O)cc4)n3c2)ccc1O,i,nt,nt,18.4µM,?,?
COc1ccc(OCc2cc(C(=O)NCCc3ccccc3)no2)c(Cl)c1,?,21µM,18µM,16µM,?,?
CCOc1ccc(CN(C)CC(O)COC(c2ccc(OC)cc2)c2ccc(OC)cc2)cc1 (stereo unspecified),?,?,18.4µM,?,?,16.4µM
Cc1cccc(CC(=O)NC2CCN(C)CC2)c1,i,i,i,i,i,i
C=C1CCC[C@]2(C)C[C@H]3OC(=O)C(CN4CCOCC4)[C@H]3C[C@@H]12 (stereo partly specified),i,?,i,i,i,i
COc1ccc(-n2c(C)cc(-c3cn4cccc(C)c4n3)c2C)cc1,i,i,?,i,i,i
CCOC(=O)c1ccc(NC(=O)CCNC(=O)c2ccc([N+](=O)[O-])cc2)cc1,14.6µM,i,i,i,i,i
CCCn1cc(NC(=O)c2cc(-c3ccccc3)on2)cn1,i,?,i,?,i,?
CCCNC(=O)c1cc(C2CCCCN2C(=O)c2cc(C(C)(C)C)nn2C)on1 (stereo unspecified),16.4µM,nt,nt,i,?,i
SMILES,KB-V1 cytotox,SW480 rereplic,MCF10A rereplic,HT1080 IDH1KD tx,KB-3-1 cytotox,HT1080NT lethal
COC(=O)c1ccccc1NC(=O)c1nc(S(=O)(=O)Cc2ccccc2)ncc1Cl,i,i,?,i,i,i
Cc1ccc(NC(=S)N2CCSC2c2cccs2)cc1 (stereo unspecified),i,?,i,i,i,i
Cc1ccc(S(=O)(=O)Cc2sc3ccccc3[n+]2C)cc1,21µM,i,i,i,i,i
COc1cccc(N/C(=N/C(=S)Nc2ccc(C)cc2C)Nc2nc(C)cc(C)n2)c1,?,?,?,?,i,?
CC(C)c1ccc(NC(=O)C2CCN(C(=O)[C@@H]3Cc4ccccc4CN3)CC2)cc1,i,18.4µM,?,i,i,i
c1ccc(-c2ccc(C3=Nn4c(nnc4-c4cc(-c5ccccc5)n[nH]4)SC3)cc2)cc1,16µM,?,15µM,18µM,?,?
Cc1ccc(-n2c(C)cc(C(=O)CSc3n[nH]c(N)n3)c2C)cc1,i,i,i,?,21µM,i
Cc1cccc2cc(C#N)c(NCCNS(=O)(=O)c3ccc4c(c3)OCCO4)nc12,23µM,16µM,?,i,i,i
NC(=O)c1cccc2ccccc12,i,i,i,i,i,i
O=C(CNC(=O)c1ccncc1)N/N=C/c1cc(Br)ccc1O,i,i,i,i,i,i
Cc1ccc(Nc2c(-c3ccccn3)nc3ccc(Br)cn23)cc1,?,nt,nt,nt,i,nt
COC(=O)[C@@]1(Cc2ccc(F)cc2)[C@H]2c3cc(C(=O)N(C)C)n(Cc4ccccc4)c3C[C@H]2CN1C(=O)c1ccccc1,i,?,?,i,i,?
CCOC(=O)CN(C(=O)CN1CCC(n2nnc3cc(C)ccc32)CC1)c1ccccc1,i,i,i,i,i,i
O=C(CCN1C(=O)C2C3C=CC(C4CC34)C2C1=O)Oc1cccc2cccnc12 (stereo unspecified),i,?,?,1.26µM,i,2µM
CCc1noc(C)c1C(=O)N(C)CC(=O)Nc1ccccc1C(F)(F)F,i,i,i,i,i,i
COc1cc(/C=N/NC(=O)c2cccnc2)ccc1OS(=O)(=O)c1ccc(F)cc1,i,i,i,i,i,i
Cn1c(Cc2ccccc2)nnc1SCC(=O)NC1CC1,i,i,i,i,?,i
COc1ccc(-c2nc(SCC(=O)NC3CCCC3)c(-c3ccc(F)cc3)[nH]2)cc1,i,nt,nt,nt,i,nt
O=C(CN1c2cccc3cccc(c23)S1(=O)=O)NC1CCCCC1,21µM,i,i,i,i,i
C(=C\c1nnc2c3ccccc3ncn12)/c1ccccc1,5.2µM,?,6.5µM,5.8µM,12µM,?
c1ccc2c(-c3c[nH]c4ccccc34)c3ccccc3nc2c1,i,?,8.2µM,?,i,?
